Assay results as given in PubChem BioAssay (NCI).
About 79,000 compounds went through this panel and 15% of them were active in at least one assay; those are over-represented in the sample as a whole. Active and inactive are the calls of the source. Cut-off read from the data, not from the text of the source: active = growth inhibition above about 70%; inactive = the rest.

Columns and labels:
[1] = NCI Yeast Anticancer Drug Screen. Data for the rad52 strain (AID 147);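 note: 0% = growth of vehicle-treated control cultures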; settings: S. cerevisiae rad52 mutant growth inhibition, hits give high values
Method in brief: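 Read-out: growth inhibition versus vehicle-treated controls. Cells were a DNA repair-deficient yeast strain treated with compounds.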

[2] = NCI Yeast Anticancer Drug Screen. Data for the wt1 strain (AID 149);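 note: 0% = growth of vehicle-treated wt1 cultures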; settings: S. cerevisiae wt1 strain (SPY 50644) growth inhibition, hits give high values
Method in brief: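 wt1 yeast, compound-treated; % growth inhibition vs vehicle control.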

[3] = NCI Yeast Anticancer Drug Screen. Data for the mgt1 strain (AID 153); settings: S. cerevisiae mgt1 mutant growth inhibition, hits give high values
Method in brief: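 mgt1 yeast grown with test compound; read-out is growth inhibition versus vehicle-treated cultures.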

[4] = NCI Yeast Anticancer Drug Screen. Data for the rad50 strain (AID 155);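 note: 0% = growth of vehicle-only cultures of the same strain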; settings: S. cerevisiae rad50 strain growth inhibition, hits give high values
Method in brief: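 Genetically altered yeast (DNA repair pathway); compound treatment; growth inhibition vs vehicle ctrl.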

[5] = NCI Yeast Anticancer Drug Screen. Data for the mec2-1 strain (AID 157); settings: S. cerevisiae mec2-1 strain, hits give high values
Method in brief: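 Yeast mec2-1 mutant treated with compound. Readout: growth inhibition vs vehicle controls.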

[6] = NCI Yeast Anticancer Drug Screen. Data for the rad14 strain (AID 159);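 note: 0% = growth of vehicle-treated control cultures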; settings: S. cerevisiae rad14 strain growth inhibition, hits give high values
Method in brief: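 Test compounds were applied to a repair-deficient yeast strain. Its growth was then compared with that of cultures given vehicle alone, and inhibition was expressed relative to those controls.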

[7] = NCI Yeast Anticancer Drug Screen. Data for the sgs1 mgt1 strain (AID 161);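 note: 0% = growth of cultures given vehicle only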; settings: S. cerevisiae sgs1 mgt1 strain, hits give high values
Method in brief: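 Read-out: growth inhibition vs vehicle controls. Cells: mutant yeast strain deficient in DNA damage repair.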

[8] = NCI Yeast Anticancer Drug Screen. Data for the cln2 rad14 strain (AID 165);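 note: 0% = growth equal to vehicle treated cultures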; settings: S. cerevisiae cln2 rad14 strain, hits give high values
Method in brief: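 cln2 rad14 yeast strain; compound exposure; growth inhibition read vs vehicle controls.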

[9] = NCI Yeast Anticancer Drug Screen. Data for the bub3 strain (AID 167); settings: S. cerevisiae bub3 mutant strain, hits give high values
Method in brief: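 Yeast carrying a defined mutation is treated with each compound, and growth is compared with that of vehicle-exposed cells to give inhibition.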

[10] = NCI Yeast Anticancer Drug Screen. Data for the wt2 strain (AID 169);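 note: 0% = growth of vehicle-treated yeast cultures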; settings: S. cerevisiae wt2 strain growth inhibition, hits give high values
Method in brief: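 Read-out: growth inhibition versus vehicle-treated control cultures after compound exposure of the yeast strain.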

[11] = NCI Yeast Anticancer Drug Screen. Data for the mlh1 strain (AID 171);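 note: 0% = growth of vehicle-treated control cultures of the same strain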; settings: S. cerevisiae mlh1 strain growth inhibition, hits give high values
Method in brief: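 Read-out: growth inhibition versus vehicle controls. Strain: engineered yeast with a defined DNA repair or cell cycle defect, compound-treated.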

[12] = NCI Yeast Anticancer Drug Screen. Data for the sgs1 strain (AID 173);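 note: 0% = growth of vehicle-only control cultures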; settings: S. cerevisiae sgs1 mutant, hits give high values
Method in brief: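 Read-out: yeast growth inhibition relative to vehicle controls, following compound exposure of a strain with a defined DNA repair/cell cycle alteration.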

[13] = NCI Yeast Anticancer Drug Screen. Data for the mlh1 rad18 strain (AID 175); settings: S. cerevisiae mlh1 rad18 strain growth inhibition, hits give high values
Method in brief: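 Yeast w/ defined DNA-repair lesions; compound exposure; growth vs vehicle controls → % inhibition.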

[14] = NCI Yeast Anticancer Drug Screen. Data for the rad18 strain (AID 177); settings: S. cerevisiae rad18 mutant growth inhibition, hits give high values
Method in brief: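 Readout: growth inhibition vs vehicle controls. Cells: genetically altered yeast strain, DNA repair defect.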

[15] = NCI Yeast Anticancer Drug Screen. Data for the rad50EPP+ strain (AID 151);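 note: 0% = growth of vehicle-treated control cultures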; settings: S. cerevisiae rad50 mutant strain, hits give high values
Method in brief: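 Growth inhibition read against vehicle controls in rad50EPP+ yeast, a strain altered in DNA damage repair, after compound exposure.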

[16] = NCI Yeast Anticancer Drug Screen. Data for the CLN2oe strain (AID 163);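 note: 0% = growth of vehicle-only control cultures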; settings: S. cerevisiae CLN2oe strain, hits give high values
Method in brief: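 Read-out: yeast growth inhibition, expressed relative to vehicle-only controls. The strain bears an engineered cell-cycle alteration.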

[17] = at 5.0 µM (retest, dose inferred, filed as 0.5)
[18] = at 50.0 µM (retest, dose inferred, filed as 5.0)

Measured: growth inhibition

CCCCCCCCCCCNC=O
inactive: [1]; at 1.2 µM -33% | [1]; at 3.7 µM -30% | [1]; at 11.0 µM -39% | [1]; at 33.0 µM 34% | [2]; at 1.2 µM -18% | [2]; at 3.7 µM -10% | [2]; at 11.0 µM -9% | [2]; at 33.0 µM 1% | [3]; at 1.2 µM -30% | [3]; at 3.7 µM -19% | [3]; at 11.0 µM -18% | [4]; at 1.2 µM -16% | [4]; at 3.7 µM -19% | [4]; [17] 1% | [4]; at 11.0 µM -41% | [4]; at 33.0 µM 29% | [5]; at 1.2 µM -22% | [5]; at 3.7 µM -21% | [5]; [17] 7% | [5]; at 11.0 µM -20% | [5]; at 33.0 µM 21% | [6]; at 1.2 µM -7% | [6]; at 3.7 µM -17% | [6]; at 11.0 µM -4% | [6]; at 33.0 µM 30% | [7]; [17] 9% | [8]; [17] 42% | [9]; at 1.2 µM -21% | [9]; at 3.7 µM -14% | [9]; [17] 22% | [9]; at 11.0 µM -12% | [9]; at 33.0 µM 21% | [10]; at 1.2 µM -45% | [10]; at 3.7 µM -39% | [10]; at 11.0 µM -33% | [10]; at 33.0 µM -5% | [11]; at 1.2 µM -17% | [11]; at 3.7 µM -19% | [11]; at 11.0 µM -11% | [11]; at 33.0 µM 69% | [12]; at 1.2 µM -14% | [12]; at 3.7 µM -17% | [12]; at 11.0 µM -19% | [12]; at 33.0 µM 3% | [13]; [17] -14% | [14]; at 1.2 µM -22% | [14]; at 3.7 µM -22% | [14]; at 11.0 µM -15% | [14]; at 33.0 µM 54%
active: [1]; at 100.0 µM 98% | [2]; at 100.0 µM 98% | [3]; at 33.0 µM 72% | [3]; at 100.0 µM 98% | [4]; [18] 96% | [4]; at 50.0 µM 89.9% | [4]; at 100.0 µM 98% | [5]; [18] 96% | [5]; at 50.0 µM 91.3% | [5]; at 100.0 µM 98% | [6]; at 100.0 µM 98% | [7]; [18] 93% | [7]; at 50.0 µM 92.5% | [8]; [18] 94% | [8]; at 50.0 µM 88% | [9]; [18] 97% | [9]; at 50.0 µM 89.4% | [9]; at 100.0 µM 98% | [10]; at 100.0 µM 98% | [11]; at 100.0 µM 98% | [12]; at 100.0 µM 99% | [13]; [18] 97% | [13]; at 50.0 µM 88.6% | [14]; at 100.0 µM 98%

C[n+]1c(/C=C/c2ccc(/C=N/NC(=O)c3ccc(C(=O)N/N=C/c4ccc(/C=C/c5cn6ccccc6[n+]5C)cc4)cc3)cc2)cn2ccccc21
active: [1]; at 1.2 µM 80% | [1]; at 3.7 µM 97% | [1]; at 11.0 µM 97% | [1]; at 33.0 µM 96% | [1]; at 100.0 µM 93% | [15]; at 3.7 µM 97% | [15]; at 11.0 µM 95% | [15]; at 33.0 µM 95% | [15]; at 100.0 µM 91% | [3]; at 3.7 µM 99% | [3]; at 11.0 µM 99% | [3]; at 33.0 µM 97% | [3]; at 100.0 µM 94% | [4]; at 1.2 µM 87% | [4]; at 3.7 µM 98% | [4]; [17] 79% | [4]; at 11.0 µM 97% | [4]; at 33.0 µM 95% | [4]; [18] 96% | [4]; at 50.0 µM 88.7% | [4]; at 100.0 µM 89% | [5]; at 3.7 µM 99% | [5]; [17] 92% | [5]; at 11.0 µM 98% | [5]; at 33.0 µM 97% | [5]; [18] 98% | [5]; at 50.0 µM 90.8% | [5]; at 100.0 µM 94% | [6]; at 3.7 µM 98% | [6]; at 11.0 µM 97% | [6]; at 33.0 µM 97% | [6]; at 100.0 µM 92% | [7]; [18] 98% | [7]; at 50.0 µM 85.7% | [16]; at 3.7 µM 91% | [16]; at 11.0 µM 91% | [16]; at 33.0 µM 95% | [16]; at 100.0 µM 89% | [8]; [18] 98% | [8]; at 50.0 µM 85.7% | [9]; at 3.7 µM 98% | [9]; at 11.0 µM 98% | [9]; at 33.0 µM 97% | [9]; at 50.0 µM 90.9% | [9]; at 100.0 µM 93% | [10]; at 3.7 µM 98% | [10]; at 11.0 µM 96% | [10]; at 33.0 µM 98% | [10]; at 100.0 µM 97% | [11]; at 3.7 µM 99% | [11]; at 11.0 µM 98% | [11]; at 33.0 µM 97% | [11]; at 100.0 µM 94% | [12]; at 3.7 µM 98% | [12]; at 11.0 µM 99% | [12]; at 33.0 µM 98% | [12]; at 100.0 µM 95% | [13]; [17] 90% | [13]; [18] 98% | [13]; at 50.0 µM 91.7%
inactive: [15]; at 1.2 µM 58% | [3]; at 1.2 µM 42% | [5]; at 1.2 µM 62% | [6]; at 1.2 µM 62% | [7]; [17] 64% | [16]; at 1.2 µM 47% | [8]; [17] 33% | [9]; at 1.2 µM 41% | [9]; [17] 8% | [9]; [18] 4% | [10]; at 1.2 µM 45% | [11]; at 1.2 µM 52% | [12]; at 1.2 µM 56%
